Reference: PubChem BioAssay (Tox21)
Records with an inconclusive call do not appear. Active and inactive are the calls of the source. The call rests on the fitted dose curve; in most records, active means well fitted inhibition curve with a large enough effect in the repeat runs; inconclusive means weak or mixed curves; inactive means no such curve, though single readings can be large or run the other way.

These compounds were tested against Cytochrome P450 2C19 (Homo sapiens) (UniProt P33261) (assay: Cytochrome P450 Family 2 Subfamily C Member 19 (CYP2C19) small molecule antagonists: luciferase reporter qHTS assay (AID 1671197; further: nearly all actives have a fitted effect of over 65% in size)). Conditions: P450-Glo CYP2C19 enzyme, luciferin luminescence, 1 h; series mostly up to 115 µM; activity change, negative = inhibition: at the top concentration.
Excerpt: National Center for Advancing Translational Sciences [NCATS]
U.S. Environmental Protection Agency [EPA]
National Institutes of Environmental Health Sciences [NIEHS]
National Toxicology Program [NTP]
U.S. Food and Drug Administration [FDA]
Cytochrome P450 (CYP) enzymes are membrane-bound hemeproteins that play a key role in metabolism of drugs and xenobiotics. Evaluation of the effect of chemicals on CYP isozymes is useful to minimize the adverse drug reactions and toxicities in drug development process. Tox21 chemicals were tested for their effect on CYP enzyme activities by using P450-Glo (TM) screening systems (Promega Corporation, Madison, WI). These systems provide a luminescent method containing proluciferin substrates and are converted to luciferin products by CYP isozymes. The luciferin products formed are detected with a luciferin detection reagent, and the amount of light produced is proportional to CYP activity. P450-Glo (TM) CYP2C19 screening system (Catalog. No. V9880) was used to detect the compounds that interfere in CYP2C19 activity. The positive control compound used for CYP2C19 assay is ketoconazole (Sigma-Aldrich, St. Louis, MO).
Tox21 Assay Protocol Summary:
Two ul of enzyme-substrate mix was dispensed into medium binding white/solid 1536-well plates (Greiner Bio-One North America Inc., Monroe, NC) using a BioRaptr Flying Reagent Dispenser (FRD, Beckman Coulter, Brea, CA). Compounds dissolved in DMSO and positive control (ketoconazole) were transferred to the assay plates at 23 nl using a Pintool station (Wako, San Diego, CA). The assay plates were incubated at room temperature for 10 min. Then 2 ul of NADPH regeneration solution was added to each well of the assay plates using an FRD and incubated at 37C for 1 h. The reaction was stopped by adding 4 ul of detection reagent using an FRD and after 20 min incubation at room temperature the luminescence signal was measured using a ViewLux plate reader (Perkin Elmer, Shelton, CT). Data were expressed as relative luminescence units.
On the % scale 0 is the no-effect control and ±100 the full control effect; potency means the concentration at half of the fitted maximal effect.

Cytochrome P450 2C19 (Homo sapiens), sequence (P33261 whole entry, looked up): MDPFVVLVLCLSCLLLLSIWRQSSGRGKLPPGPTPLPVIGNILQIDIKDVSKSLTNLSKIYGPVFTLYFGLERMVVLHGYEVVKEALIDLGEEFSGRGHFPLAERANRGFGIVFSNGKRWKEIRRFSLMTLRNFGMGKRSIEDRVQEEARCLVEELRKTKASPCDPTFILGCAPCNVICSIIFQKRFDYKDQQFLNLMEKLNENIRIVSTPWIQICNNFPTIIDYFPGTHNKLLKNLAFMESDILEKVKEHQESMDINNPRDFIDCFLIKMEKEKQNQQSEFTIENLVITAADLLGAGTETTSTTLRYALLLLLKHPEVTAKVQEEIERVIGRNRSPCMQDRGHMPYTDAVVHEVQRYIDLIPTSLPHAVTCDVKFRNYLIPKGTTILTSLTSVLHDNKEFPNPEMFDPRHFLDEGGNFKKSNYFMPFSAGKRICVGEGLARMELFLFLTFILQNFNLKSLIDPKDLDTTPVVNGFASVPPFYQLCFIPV

SMILES	Potency	activity change, negative = inhibition
CCNc1nc(Cl)nc(NC(C)(C)C)n1	35.6 µM (active)	–
O=C/C=C/c1ccco1	–	-5.82% (inactive)
BrCC1CO1 (stereo not given)	–	2.14% (inactive)
O=C(NC(O)C(Cl)(Cl)Cl)NC(O)C(Cl)(Cl)Cl (stereo not given)	–	7.21% [at 52.9 µM] (inactive)
CC(=O)OCC1=C(C(=O)O)N2C(=O)[C@@H](N)[C@H]2SC1	15.1 µM (active)	–
O=C(Cl)C(Cl)Cl	–	-10.8% (inactive)
CC[C@@H](CO)NC(=O)[C@@H]1C=C2c3cccc4c3c(cn4C)C[C@H]2N(C)C1	–	1.81% [at 52.9 µM] (inactive)
c1cncc([C@@H]2CCCCN2)c1	39.9 µM (active)	–
CCCC(C)(COC(N)=O)COC(N)=O	33.7 µM (active)	–
O=C(Cl)c1ccccc1	41.1 µM (active)	–
CCC1(c2ccccc2)C(=O)N(COC)C(=O)N(COC)C1=O	6.92 µM (active)	–
CN(C)CCc1c[nH]c2cccc(OP(=O)(O)O)c12	–	5.09% (inactive)
CCN(CC)C1CCCCC1	–	15% (inactive)
CC(C)C(C)(N)C#N (stereo not given)	–	24.8% (inactive)
[O-][Br+2]([O-])O	–	14.6% [at 52.9 µM] (inactive)
[P]#[In]	–	22.7% (inactive)
CCC(C)C(C)(COC(N)=O)COC(N)=O (stereo not given)	–	-25.2% [at 52.9 µM] (inactive)
CN1C(=O)COc2c(C(=O)NC3CN4CCC3CC4)cc(Cl)cc21 (stereo not given)	–	38.2% [at 52.9 µM] (inactive)
CCCN1CCC[C@@H]2Cc3[nH]ncc3C[C@H]21	–	29% [at 52.9 µM] (inactive)
C=CCc1cc(OC)c2c(c1)OCO2	59 µM (active)	–

SMILES	Potency	activity change, negative = inhibition
ClC1=C(Cl)C2(Cl)C(CBr)CC1(Cl)C2(Cl)Cl (stereo not given)	inactive	–
O=c1[nH]oc2c1CCNC2	–	0.396% [at 52.9 µM] (inactive)
CC1=C2[C@H]3OC(=O)[C@@H](C)[C@@H]3CC[C@@]2(C)C=CC1=O	–	8.47% [at 52.9 µM] (inactive)
O=C1CC(=O)NC(=O)N1	–	7.79% (inactive)
NCCOS(=O)(=O)O	–	-9.99% (inactive)
NC(=O)OCCCc1ccccc1	–	2.35% [at 52.9 µM] (inactive)
COc1cc(CC(C)N)cc(OC)c1OC (stereo not given)	–	3.49% (inactive)
CC(C)N(Cc1ccccc1)C(=O)C(C)(C)C	20 µM (active)	–
CC[C@H](O)C(C[C@H](C)N(C)C)(c1ccccc1)c1ccccc1	–	-8.85% (inactive)
Oc1ccc(Cc2ccc(O)cc2)cc1	–	-1.37% (inactive)
Oc1ccc2c3c1O[C@H]1[C@@H](O)C=C[C@H]4[C@@H](C2)NCC[C@@]341	–	20.6% (inactive)
Cc1ccc(Cl)c(O)c1	–	-2.18% [at 52.9 µM] (inactive)
COC(=O)[C@@H](N)CCCN/C(N)=N/[N+](=O)[O-]	–	-7.23% [at 52.9 µM] (inactive)
S=C=S	44.3 µM (active)	–
CC#Cc1cc(C)nc(Nc2ccccc2)n1	35.5 µM (active)	–
COP(=O)(O)OC	18.5 µM (active)	–
CC(O)CCl (stereo not given)	–	4% (inactive)
CCOC(=O)Nc1cccc(OC(=O)Nc2ccccc2)c1	20 µM (active)	–
C=C1CC[C@@]2(O)[C@H]3Cc4ccc(O)c5c4[C@@]2(CCN3CC2CC2)[C@H]1O5	–	-14.7% [at 52.9 µM] (inactive)
CC(C)NCC(O)c1ccc([N+](=O)[O-])cc1 (stereo not given)	–	12.5% [at 52.9 µM] (inactive)
